Reference: PubChem BioAssay (NCI)
Several values for one entry are separate records, joined by “and”; a condition that tells them apart may be missing. Equal entries are not always repeated. The panel holds about 83,000 compounds, 20% with a hit somewhere; the sample as a whole holds those more often.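 Single-dose data. Exposure time 48 hours. Values below 10 considered active.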 Activity calls are given as the source filed them.

What was measured:
Experiment in all cases: NCI-60 one-dose screen, 48 h (100 = growth as untreated, 0 = no growth, -100 = all killed)
Conditions in all cases: 10 µM unless noted
NCI-H23 lung = system: NCI-H23 lung
NCI-H226 lung = system: NCI-H226 lung
NCI-H322M lung = system: NCI-H322M lung
HOP-62 NSCLC = system: HOP-62 NSCLC
NCI-H460 lung = system: NCI-H460 lung
HOP-92 NSCLC = system: HOP-92 NSCLC
NCI-H522 lung = system: NCI-H522 lung
A549/ATCC NSCLC = system: A549/ATCC NSCLC
786-0 renal = system: 786-0 renal
COLO 205 colon = system: COLO 205 colon
DU-145 prostate = system: DU-145 prostate
K-562 leukemia = system: K-562 leukemia
MALME-3M melanoma = system: MALME-3M melanoma
MDA-MB-231 breast = system: MDA-MB-231 breast
RXF 393 renal = system: RXF 393 renal
SF-268 CNS = system: SF-268 CNS
SF-295 CNS = system: SF-295 CNS
SF-539 CNS = system: SF-539 CNS
UACC-257 melanoma = system: UACC-257 melanoma
M14 melanoma = system: M14 melanoma

| Structure (SMILES) | growth (NCI-H23 lung) | growth (NCI-H226 lung) | growth (NCI-H322M lung) | growth (HOP-62 NSCLC) | growth (NCI-H460 lung) | growth (HOP-92 NSCLC) | growth (NCI-H522 lung) | growth (A549/ATCC NSCLC) | growth (786-0 renal) | growth (COLO 205 colon) | growth (DU-145 prostate) | growth (K-562 leukemia) | growth (MALME-3M melanoma) | growth (MDA-MB-231 breast) | growth (RXF 393 renal) | growth (SF-268 CNS) | growth (SF-295 CNS) | growth (SF-539 CNS) | growth (UACC-257 melanoma) | growth (M14 melanoma) |
| --- | --- | --- | --- | --- | --- | --- | --- | --- | --- | --- | --- | --- | --- | --- | --- | --- | --- | --- | --- | --- |
| CCCCOC1NC(=O)NC(=O)C1(F)C(=O)OCC (stereo not given) | 79.6% (inactive) and 55.9% (inactive) | 101% (inactive) and 102% (inactive) | 74% (inactive) and 67.9% (inactive) | 76.9% (inactive) and 43.3% (inactive) | 47.2% (inactive) and 25.6% (inactive) | 67.6% (inactive) and 85.6% (inactive) | 80.1% (inactive) | 48.8% (inactive) and 46.3% (inactive) | 93% (inactive) and 67.6% (inactive) | 61.7% (inactive) and 53.9% (inactive) | 73% (inactive) and 51.5% (inactive) | 88.1% (inactive) and 57.4% (inactive) | 65.7% (inactive) and 65.1% (inactive) | 92.8% (inactive) and 75% (inactive) | 98.1% (inactive) and 82.7% (inactive) | 98.8% (inactive) and 83.1% (inactive) | 94.1% (inactive) and 93.7% (inactive) | 11.3% (inactive) and 5.65% (active) | 77.2% (inactive) | 71.4% (inactive) and 71.3% (inactive) |
| CCn1c2ccc(N(C)C)cc2c2cc(N(C)C)ccc21 | 92.1% (inactive) | 97.4% (inactive) | 95.2% (inactive) | 90.2% (inactive) | 99.8% (inactive) | 90.6% (inactive) | 77.3% (inactive) | 85.7% (inactive) | 102% (inactive) | 46.8% (inactive) | 108% (inactive) | 90.6% (inactive) | 111% (inactive) | 83.8% (inactive) | 97.3% (inactive) | 92.8% (inactive) | 104% (inactive) | 100% (inactive) | 93% (inactive) | 102% (inactive) |
| O=COCCCc1ccccc1 | 109% (inactive) | 95.4% (inactive) | 104% (inactive) | 86.4% (inactive) | 107% (inactive) | 84.9% (inactive) | 80.5% (inactive) | 83.7% (inactive) | 105% (inactive) | 106% (inactive) | 112% (inactive) | 104% (inactive) | 106% (inactive) | 100% (inactive) | 108% (inactive) | 103% (inactive) | 106% (inactive) | 102% (inactive) | 86.5% (inactive) | 105% (inactive) |
| CN(C)CC(CN(C)C)C(O)c1ccccc1 (stereo not given) | 106% (inactive) | 96.6% (inactive) | 103% (inactive) | 91.4% (inactive) | 112% (inactive) | 97.9% (inactive) | 76.4% (inactive) | 91.5% (inactive) | 96.6% (inactive) | 110% (inactive) | 110% (inactive) | 94.5% (inactive) | 105% (inactive) | 114% (inactive) | 110% (inactive) | 99% (inactive) | 96.9% (inactive) | 90.7% (inactive) | 102% (inactive) | 96.4% (inactive) |
| O=C(c1ccncc1)c1c(Cc2ccccc2)ccc2ccccc12 | 55.2% (inactive) | 82.5% (inactive) | 74.2% (inactive) | 95.1% (inactive) | 89.8% (inactive) | 82% (inactive) | 27.8% (inactive) | 72.2% (inactive) | 104% (inactive) | 87% (inactive) | 99.2% (inactive) | 101% (inactive) | 32.3% (inactive) | 70.2% (inactive) | 84% (inactive) | 117% (inactive) | 83.6% (inactive) | 95.3% (inactive) | -14.4% (active) | 108% (inactive) |
| O=C1C=CC(=O)N1Cc1ccco1 | 81.7% (inactive) | 97.1% (inactive) | 85.1% (inactive) | 94.7% (inactive) | 50.9% (inactive) | 102% (inactive) | 67.8% (inactive) | 92.1% (inactive) | 104% (inactive) | 89.2% (inactive) | 4.25% (active) | 94.1% (inactive) | 94.5% (inactive) | 84% (inactive) | 68.6% (inactive) | 89.7% (inactive) | 72.2% (inactive) | 108% (inactive) | 104% (inactive) | 85.3% (inactive) |
